Laboratory results taken from PubChem BioAssay (EPA / NIEHS).
Results filed as inconclusive are left out. Calls of active or inactive are those of the source. The calls were made as follows, unless noted: active = hit-call score of the fitted dose curve at least 0.9, where 1 is the maximum; inactive = score below 0.9.

Experiments:
[1] = CCTE_Shafer_MEA_dev_firing_rate_mean: CCTE's Neural Network Formation Assay for Mean Firing Rate, Shafer Lab (AID 2284031)
Summary of the method: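 Primary rat cortical neurons on 48-well MEA plates, exposed from plating day 0 with dosing renewed on DIV 5 and 9. Mean well firing rate over active electrodes, recorded days 5, 7, 9, 12, summarised as trapezoidal AUC.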

[2] = CCTE_Shafer_MEA_dev_per_burst_spike_percent: CCTE's Neural Network Formation Assay for Percent of Spikes in a Burst, Shafer Lab (AID 2284032)
Summary of the method: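 Rat primary cortical neurons on 16-electrode MEA wells, dosed from plating day 0 for 12 days with renewal on DIV 5 and 9; spikes-in-bursts percentage averaged over bursting electrodes, collapsed as AUC across days 5, 7, 9, 12; loss direction versus DMSO.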

[3] = CCTE_Shafer_MEA_dev_active_electrodes_number: CCTE's Neural Network Formation Assay for Number of Active Electrodes, Shafer Lab (AID 2284040; active = hit-call score of the fitted dose curve at least 0.9, where 1 is the maximum)
Summary of the method: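 Primary rat cortical neurons on 16-electrode MEA wells, exposed from day 0 through day 12 with compound renewed at DIV 5 and 9 feeds. Active electrodes (mean firing ≥5 spikes/min) counted at DIV 5, 7, 9, 12; trapezoidal AUC across days, loss-of-signal versus DMSO.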

[4] = CCTE_Shafer_MEA_dev_burst_rate: CCTE's Neural Network Formation Assay for Burst Rate, Shafer Lab (AID 2284042)
Summary of the method: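 Primary rat cortical neurons on PEI-coated 48-well MEA plates (laminin added with cells at plating) (16 electrodes/well), exposed from plating to day 12, dosing renewed at DIV 5 and 9. Burst rate averaged over active electrodes, recorded DIV 5, 7, 9, 12, summarized as AUC; loss versus DMSO.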

[5] = CCTE_Shafer_MEA_dev_bursting_electrodes_number: CCTE's Neural Network Formation Assay for Number of Bursting Electrodes, Shafer Lab (AID 2284043; active = hit-call score of the fitted dose curve at least 0.9, where 1 is the maximum)
Summary of the method: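 Primary rat cortical neurons plated on 16-electrode MEA wells, exposed from day 0 with compound renewed at DIV 5 and 9. Electrodes bursting ≥1 burst per 2 min counted on days 5, 7, 9 and 12; trapezoidal AUC across days, fitted for loss versus DMSO.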

[6] = CCTE_Shafer_MEA_dev_per_burst_interspike_interval: CCTE's Neural Network Formation Assay for Burst Interspike Interval, Shafer Lab (AID 2284044);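 also: mean spike spacing inside bursts as AUC over recordings on days 5 7 9 12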
Summary of the method: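 Rat cortical primary cultures, 16 electrodes/well; compound from plating, renewed with full media change DIV 5 and 9. Spikes via adaptive detector; per-burst ISI well-mean over active bursting electrodes; AUC of DIV 5/7/9/12 recordings; loss-direction fit vs DMSO.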

[7] = CCTE_Shafer_MEA_dev_burst_duration_mean: CCTE's Neural Network Formation Assay for Mean Burst Duration, Shafer Lab (AID 2284045)
Summary of the method: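 Primary rat cortical neurons on 48-well 16-electrode MEA plates, exposed from day 0 with renewal at DIV 5 and 9; spontaneous activity recorded on days 5, 7, 9, 12. Well-mean burst duration across bursting electrodes, collapsed as trapezoidal AUC; DMSO baseline.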

[8] = CCTE_Shafer_MEA_dev_interburst_interval_mean: CCTE's Neural Network Formation Assay for Mean Interburst Interval, Shafer Lab (AID 2284046);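 also: well-mean interburst interval of bursting electrodes as AUC over four recording days; curve fitted for decrease in interburst interval relative to DMSO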
Summary of the method: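 Recordings on days 5, 7, 9 and 12 give well-mean interburst interval across actively bursting electrodes, summarized as area under the curve. Cultures: rat cortical neurons, continuous exposure from day 0, compound renewed at feeds; decrease analyzed versus DMSO.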

[9] = CCTE_Shafer_MEA_dev_inter_network_spike_interval_mean: CCTE's Neural Network Formation Assay for Mean Inter-network Spike Interval, Shafer Lab (AID 2284047)
Summary of the method: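 Primary rat cortical neurons on 16-electrode MEA wells, exposed from plating day 0 through DIV 12, compound renewed at DIV 5 and 9 media changes. Mean interval between network-spike peaks recorded DIV 5, 7, 9, 12; collapsed as trapezoidal AUC, fitted downward versus DMSO.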

[10] = CCTE_Shafer_MEA_dev_network_spike_number: CCTE's Neural Network Formation Assay for Number of Network Spikes, Shafer Lab (AID 2284048)
Summary of the method: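 Primary rat cortical neurons on PEI/laminin 48-well MEA plates, dosed from plating day 0 for 12 days, renewed at DIV 5 and 9. Network spike counts recorded DIV 5, 7, 9, 12, collapsed as trapezoidal AUC; DMSO baseline.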

[11] = CCTE_Shafer_MEA_dev_network_spike_peak: CCTE's Neural Network Formation Assay for Mean Number of Electrodes in Network Spike, Shafer Lab (AID 2284049)
Summary of the method: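 Network-spike peak electrode count from recordings on days 5, 7, 9 and 12 was combined as trapezoidal area under the curve. Rat cortical cultures were treated continuously from plating, with compound renewed at each feed (DIV 5, 9); fits versus DMSO.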

[12] = CCTE_Shafer_MEA_dev_spike_duration_mean: CCTE's Neural Network Formation Assay for Mean Spike Duration, Shafer Lab (AID 2284051);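 also: mean network spike duration pooled as area under curve over DIV 5 to 12 recordings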
Summary of the method: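 Primary rat cortical neurons on 16-electrode MEA wells (PEI-coated, laminin in plating drop), exposed from plating through DIV 12 with compound renewed at DIV 5 and 9. Mean network-spike duration recorded DIV 5, 7, 9, 12; trapezoidal AUC across days, DMSO baseline.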

[13] = CCTE_Shafer_MEA_dev_network_spike_duration_std: CCTE's Neural Network Formation Assay for Standard Deviation of Network Spike Duration, Shafer Lab (AID 2284052);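 also: area under curve of spike duration SD across recording days 5 to 12; hits are decreases in network spike duration SD versus DMSO vehicle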
Summary of the method: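 Primary rat cortical neurons on PEI-coated 16-electrode MEA wells, exposed from plating day 0 through day 12 with compound renewed at DIV 5 and 9. Network spike duration SD recorded on days 5, 7, 9, 12, collapsed as trapezoidal AUC; loss-of-signal fit versus DMSO.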

[14] = CCTE_Shafer_MEA_dev_per_network_spike_spike_number_mean: CCTE's Neural Network Formation Assay for Mean Number of Spikes in a Network Spike, Shafer Lab (AID 2284053)
Summary of the method: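 Primary rat cortical neurons on 48-well, 16-electrode MEA plates were exposed from plating to DIV 12, with dosing renewed on DIV 5 and 9. Spikes per network spike (0.05 s peak window) were recorded on DIV 5, 7, 9 and 12 and collapsed as trapezoidal AUC versus DMSO.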

[15] = CCTE_Shafer_MEA_dev_per_network_spike_spike_percent: CCTE's Neural Network Formation Assay for Percent of Spikes in a Network Spike, Shafer Lab (AID 2284054)
Summary of the method: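 Rat primary cortical neurons were grown on 48-well MEA plates (16 electrodes/well), exposed from plating day 0 through day 12, with treatment renewed on DIV 5 and 9. Percent of spikes within 0.05 s network-spike peaks was measured, summarised as AUC across days 5, 7, 9, 12.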

[16] = CCTE_Shafer_MEA_dev_mutual_information_norm: CCTE's Neural Network Formation Assay for Mutual Information Normalization, Shafer Lab (AID 2284091)
Summary of the method: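 Primary rat cortical neurons on PEI-coated 48-well MEA plates, 1.5 x 10^5 cells/well, exposed from day 0 through day 12 with re-dosing at DIV 5 and 9. Mutual information between electrodes recorded days 5, 7, 9, 12; trapezoidal AUC, loss-of-signal fit versus DMSO.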

[17] = CCTE_Shafer_MEA_dev_correlation_coefficient_mean: CCTE's Neural Network Formation Assay for Mean Correlation Coefficient, Shafer Lab (AID 2284093)
Summary of the method: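 Spontaneous activity recorded on days 5, 7, 9 and 12 post-plating; pairwise spike correlations are averaged across active electrodes and collapsed to an area-under-curve. Rat cortical cultures are dosed from plating through 12 days, with compound renewed at media changes.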

[18] = UKN2_HCS_IMR90_neural_migration: University of Konstanz (UKN) Leist Lab Neural Crest Cell Migration Assay in human induced IMR90 Pluripotent Stem Cells (UKN2) (AID 2284204); conditions: actives raise or lower the signal
Summary of the method: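 iPSC-derived IMR90 neural crest cells seeded around stoppers on PLO/laminin/fibronectin; migration started in N2-S medium with EGF/FGF, compounds added after 24 h for 24 h. Migration into cell-free area imaged after calcein-AM/Hoechst staining; bidirectional fit versus DMSO.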

[19] = IUF_NPC1b_proliferation_BrdU_72hr: Leibniz Research Institute for Environmental Medicine (IUF) 72-hour Neural Progenitor Cell Bromodeoxyuridine (BrdU) Proliferation Assay (NPC1b) (AID 2284207)
Summary of the method: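 BrdU luminescence ELISA quantified DNA synthesis over the last 16 h of a 72 h exposure, fitted against DMSO. Primary hNPC spheres from gestational week 16-19 cortex grown with EGF/FGF at 37C, pH 7.2-7.6.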

[20] = IUF_NPC1a_proliferation_area_72hr: Leibniz Research Institute for Environmental Medicine (IUF) 72-hour Neural Progenitor Cell Proliferation Area Assay (NPC1a) (AID 2284208)
Summary of the method: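 Read-out: increase in sphere area over 72 h by automated phase-contrast imaging, fitted in positive direction versus DMSO baseline. One hNPC sphere (0.25-0.35 mm) per well in EGF/FGF medium; growth-factor withdrawal served as positive control.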

[21] = IUF_NPC1_viability_72hr: Viability Assessment at 72 hours in the Leibniz Research Institute for Environmental Medicine (IUF) Neural Progenitor Cell Proliferation Assay (NPC1) (AID 2284209)
Summary of the method: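 Single spheres (0.25-0.35 mm) of human fetal cortex-derived neural progenitor cells were grown in proliferation medium with EGF and FGF at 37C and 5% CO2. They were exposed for 72 h without renewal, and viability was read by alamar blue resorufin fluorescence.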

[22] = CCTE_Mundy_HCI_Cortical_Synap_Neur_Matur_NeuriteSpotCountPerNeuriteLength: CCTE's Synaptogenesis and Neurite Maturation Assay in rat cortical cells for Neurite Spot Count per Neurite Length, Mundy Lab (AID 2284210)
Summary of the method: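 Rat primary cortical cultures, AraC added at DIV 5 to suppress glia; chemical exposure from DIV 7 to DIV 12. Fixed cells stained for MAP2 and synaptophysin plus Hoechst; synaptophysin puncta per neurite length quantified by high-content imaging, relative to DMSO.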

[23] = CCTE_Mundy_HCI_Cortical_NOG_NeuriteCount: CCTE's Neurite Outgrowth Assay in rat cortical cells for Neurite Count, Mundy Lab (AID 2284212);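 also: cells fixed about two days after chemical exposure began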
Summary of the method: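 Neurite number per cell from high-content imaging of betaIII-tubulin immunostaining, with Hoechst nuclear counterstain.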

Measured: AC50

CC(C)c1nn(C(=O)NC(C)(C)C)c(=O)n1N
active: [19] 2010 nM
inactive: [1] | [2] | [3] | [4] | [5] | [6] | [7] | [8] | [9] | [10] | [11] | [12] | [13] | [14] | [15] | [16] | [17] | [18] | [20] | [21] | [22] | [23]
